D2 PAM-1: positive allosteric modulators of human D2 dopamine receptor. potentiation, % at 10 µM. actives 0.34% (n = 340,000). HEK293 T-REx D2, calcium flux, EC20 dopamine potentiation. P14416;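 active means potentiation over 3 SD above the plate norm, cut at about 30% in these data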; further: 0% is about no effect
Target sequence (P14416 whole entry, looked up): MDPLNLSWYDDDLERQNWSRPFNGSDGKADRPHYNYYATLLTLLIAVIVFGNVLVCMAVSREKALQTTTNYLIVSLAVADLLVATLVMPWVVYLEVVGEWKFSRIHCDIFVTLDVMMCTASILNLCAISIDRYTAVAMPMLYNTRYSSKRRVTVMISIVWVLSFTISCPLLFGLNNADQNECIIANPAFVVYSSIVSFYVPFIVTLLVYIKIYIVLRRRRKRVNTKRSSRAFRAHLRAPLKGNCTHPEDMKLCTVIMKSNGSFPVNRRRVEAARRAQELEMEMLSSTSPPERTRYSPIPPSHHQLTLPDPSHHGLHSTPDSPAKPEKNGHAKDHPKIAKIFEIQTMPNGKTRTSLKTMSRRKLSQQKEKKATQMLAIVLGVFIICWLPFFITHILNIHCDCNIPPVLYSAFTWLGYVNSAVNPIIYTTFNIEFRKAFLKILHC
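Potentiation of an EC20 dopamine calcium response measured kinetically over 180 s, after a preceding 180 s compound-only read flagging agonists. Cells: inducible Hek293 Trex D2 line, 4000/well, cultured overnight at 30 C before dye loading.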
D2 ag-1: activates the human D2 dopamine receptor. P14416. DiscoveRx PathHunter D2 beta-arrestin, luminescence, 90 min; 100% = 57 uM dopamine signal. activation, % (test concentration not listed). actives 0.084% (n = 360,000). AID 624465; in the data active means activation above about 40%; inconclusive means between about 15% and that limit
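Agonist mode: compounds alone added to overnight-plated D2 PathHunter cells for 90 min at 37 C, with 57 uM final dopamine (EC100) defining full response. Beta-arrestin recruitment detected by chemiluminescent reagent, read after 1 h at ambient temperature.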
D2 PAM-2: potentiates the human D2 dopamine receptor allosterically | potentiation, % (no concentration beside the values) | P14416 | AID 624464 | DiscoveRx D2 beta-arrestin cells, luminescence, 90 min; 100% = 57 uM dopamine signal | actives 0.23% (n = 360,000); in the data active means potentiation above about 50%; inconclusive means mostly about 30% to 49%
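PathHunter beta-arrestin assay in DiscoveRx D2 cells. Compounds were added with an EC20 of dopamine (50 nM final) for 90 min at 37 deg C. Luminescence was read 1 h after detection reagent, with 57 uM dopamine as the EC100 control.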
D2 ag-2: activates the human D2 dopamine receptor | P14416 | HEK293 T-REx D2 cells, calcium flux agonist mode | activation, % at 2 µM | actives 0.53% (n = 340,000);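 active means activation over 3 SD above normal in the single-dose calcium agonist read, cut at about 30% in these data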; further: 0% is about no effect
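Calcium-flux readout, 1 cycle/sec over 180 s following compound pin transfer, in inducible HEK293 Trex D2 cells (force-coupled); dopamine controls included. Positive calcium responses during this window marked compounds as potential agonists.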
D2 antag: D2 dopamine receptor (human) antagonism | inhibition, % at 10 µM | P14416 | actives 2% (n = 340,000) | HEK293 TREx D2 cells, calcium flux, dopamine EC80; in the data active means inhibition above about 30%; inactive means below that, where a call was filed; further: 0% is about no effect
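HEK293 T-REx D2 cells, tet-induced, calcium dye no-wash. Cpd pintool add, 180 s kinetic, then EC80 DA, 180 s kinetic. Ca flux read.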
Active calls of the source: *; ? = inconclusive; . = no result given. Shown are actives, neighbours in structure and some others; about 2.4% of the full set was active somewhere.

SMILES	D2 PAM-1	D2 ag-1	D2 PAM-2	D2 ag-2	D2 antag
COC(=O)C1=C(Cn2cnc3ccccc32)NC(=O)NC1c1cc(C)ccc1C (centres undefined)	-3	52*	91*	1	-9
CCn1cc(C(=O)NCc2ccc(Cl)cc2)c(=O)c2cc(S(=O)(=O)N(C)C)ccc21	0	-5	0	-1	32*
Cc1ccccc1-c1nnc(CN2CCN(c3ccccn3)CC2)o1	-19	.	.	.	.
COc1cc(NC(=S)NC(=O)CCc2ccccc2)cc(OC)c1	4	4	62*	1	-4
COc1cccc(-c2cc(C(=O)N3CCOCC3)no2)c1	-3	1	-4	-2	-1
COc1ccc(N2CCN(C(=O)CCc3c[nH]c4ccccc34)CC2)cc1	1	5	-1	2	19
COc1ccc(N=C2S/C(=C\c3ccco3)C(=O)N2CC(C)C)cc1	10	-3	-24	0	36*
Cc1nn(C)c2c1c(C(F)(F)F)cc(=O)n2C(C)C(=O)Nc1ccccc1F (centres undefined)	.	.	.	1	.
COc1ccc(C2CC(c3ccc(Cl)cc3)Nc3nc(NC(=O)c4ccco4)nn32)cc1 (centres undefined)	1	1	2	0	-2
O=C(NCC1CCCO1)C(=Cc1cccc([N+](=O)[O-])c1)C(=O)NCC1CCCO1 (centres undefined)	8	3	-3	1	1
Cc1ccc(NC(=O)C(=O)c2cc(C)n(-c3ccc(F)cc3)c2C)cc1C	-5	.	.	-1	.
O=C(Nc1ccccc1)c1ccc(NCCN2C(=O)CCC2=O)c([N+](=O)[O-])c1	3	-5	-11	0	59*
CSCCC(NC(=O)c1ccco1)C(=O)N1CCCCCCC1 (centres undefined)	20	-2	2	0	-16
Cc1cccc(N=C(N2CCOCC2)P(=O)(N2CCOCC2)N2CCOCC2)c1	65*	-2	-11	0	11
Cn1c(=O)c2c(nc(NCC3CCCO3)n2Cc2ccccc2)n(C)c1=O (centres undefined)	40*	0	-12	0	12
Cc1ccc(NC(=S)Nc2ccc3[nH]c(=O)[nH]c3c2)cc1C	11	-8	-15	0	-4
CN1CCN(C2Cc3cc(F)ccc3Sc3ccc(Cl)cc32)CC1 (centres undefined)	.	-4	-13	.	.
Cc1cccc(N2CCN(CC(O)COc3ccc(Cl)cc3)CC2)c1 (centres undefined)	-19	0	-54	-1	58*
CCN1CCN(C2=C(NS(=O)(=O)c3ccc(C)cc3)C(=O)c3ccccc3C2=O)CC1	-1	3	-24	0	39*
O=C(c1ccc(Cl)c(S(=O)(=O)N2CCCCC2)c1)N1CCCCC1	-5	-4	-13	0	-8
CC1=CC(C)(C(Cl)Cl)C(C)=CC1=O (centres undefined)	70*	0	-8	1	17
CCn1nnc2cc(C(=O)Nc3cccc(Cl)c3C)ccc21	0	.	.	0	.
CCCCN(CC)C(=O)CSc1nc2n[nH]c(C)c2c(=N)n1-c1cccc(Cl)c1	17	.	.	.	.
CCOC(=O)C1CCCN(C(=O)c2ccc3c(c2)N(Cc2cccc(Cl)c2)C(=O)c2ccccc2S3(=O)=O)C1 (centres undefined)	-6	.	.	0	.
COc1cccc(-c2cc(C(=O)Nc3cc(OC)c(OC)c(OC)c3)no2)c1	-7	0	-5	-2	44*
SMILES	D2 PAM-1	D2 ag-1	D2 PAM-2	D2 ag-2	D2 antag
COc1cc(CN(C(=O)c2ccc(Cl)cc2)C2CCS(=O)(=O)C2)cc(OC)c1OC (centres undefined)	3	.	.	0	.
Cc1ccc2oc(=O)cc(CN3CCN(C/C=C/c4ccccc4)CC3)c2c1	-18	-3	-22	-1	58*
COc1ccc(CNC(=O)c2ccc(CN3C(=O)C(C)=C(c4ccc(C)cc4)S3(=O)=O)cc2)cc1	-2	.	.	0	.
Cc1c(C(C)NC(=O)Nc2ccc(F)cc2F)cnn1C (centres undefined)	-13	-3	-24	-1	38*
Cn1nnc2cc(C(=O)N3CCC(c4ccccc4)C3)ccc21 (centres undefined)	103*	-2	-20	2	11
Cc1ccc(N(CC(=O)Nc2cccc(Cl)c2C)S(=O)(=O)c2c(C)noc2C)cc1	-12	.	.	1	.
COc1ccc(OC)c(NC(=O)C2Cc3ccccc3CN2S(=O)(=O)c2ccc(F)cc2)c1 (centres undefined)	-7	.	.	0	.
Cc1ccc(NS(=O)(=O)c2ccc3nc(-c4ccccc4)[nH]c3c2)c(Cl)c1	-1	.	.	1	.
N/C(=N\OC(=O)c1cc(-c2ccccc2)nc2ccccc12)c1ccccn1	-2	48*	7	-2	24
CC1CCC(NC(=O)c2ccc(CS(=O)(=O)c3ccc(Cl)cc3)o2)CC1 (centres undefined)	-15	.	.	-1	.
COC(=O)c1ccn(CSc2cc(Cl)ccc2Cl)n1	-1	3	-2	1	42*
COc1ccc(S(=O)(=O)NCc2cccnc2)cc1Br	4	11	60*	1	-5
COc1ccc(Cl)cc1NC(=S)N1CCN(c2ccccn2)CC1	-8	2	-4	21	35*
O=c1c2ccccc2[nH]c(=S)n1CCCN1CCN(c2ccccc2)CC1	5	?	?	1	-24
COc1ccc(C(=O)Nc2cccc(OC(=O)c3ccco3)c2)cc1	1	-2	-4	-2	-2
COc1ccc(OCCCC(=O)NCC(C)C)cc1	-1	-3	-8	0	31*
CCN(c1cccc(C)c1)S(=O)(=O)c1ccc2c(c1)CCN2C(C)=O	-15	-1	-36	-1	2
Cc1cccc(C)c1OCC(=O)Nc1nc(-c2ccc(Br)cc2)ns1	-7	.	.	3	.
O=C(NC1CCCC1)c1ccc2nc[nH]c2c1	38*	-1	-8	0	7
O=C(Nc1ccnn1C1CCN(Cc2ccccn2)CC1)c1cccc(F)c1	5	-2	-10	2	9
COc1ccc(-n2cc(-c3ccccc3)c3c(N4CCOCC4)ncnc32)cc1	5	?	62*	0	-6
COc1ccc(N=Cc2sc(O)c3ccccc23)cc1	-1	?	113*	0	11
CC(=O)N1CCc2cc(C(=O)CN3CCC(C)CC3)ccc21	-4	2	-4	1	7
CC(C)N(Cc1nc(-c2ccccc2)no1)C(=O)CN1C(=O)c2ccccc2C1=O	36*	5	5	0	-6
COc1cc(NC(=O)Cn2cnc(S(=O)(=O)N3CCOCC3)c2)cc(OC)c1OC	-7	-2	-28	-1	45*
CS(=O)(=O)c1ccc(Cl)c(S(=O)(=O)NCc2ccccc2)c1	-4	1	-11	1	35*
COc1ccccc1N1CCN(C2CCCN(Cc3cc(F)cc(F)c3)C2)CC1 (centres undefined)	0	-4	-4	1	41*
O=C1NC(c2ccc(-c3ccccc3[N+](=O)[O-])o2)C(C(=O)c2ccc(F)cc2)C(O)(C(F)(F)F)N1 (centres undefined)	17	?	58*	1	27
